# Most compounds without a hit are left out; they make up all but 3.2% or so of the library.
# NTR1 agonist = activates human neurotensin receptor 1 | P30989 | NTR1-U2OS beta-arrestin-GFP spot imaging, agonist mode | activation, % at 20 µM | actives 0.17% (n = 330,000) | AID 493036;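 active = activation at or above 40% of the spot to cytoplasm intensity ratio, with at least 20 cells analyzed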;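 note: 0% = DMSO without peptide and 100% = 100 nM NTR1 peptide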
# Target sequence (P30989 whole entry, looked up): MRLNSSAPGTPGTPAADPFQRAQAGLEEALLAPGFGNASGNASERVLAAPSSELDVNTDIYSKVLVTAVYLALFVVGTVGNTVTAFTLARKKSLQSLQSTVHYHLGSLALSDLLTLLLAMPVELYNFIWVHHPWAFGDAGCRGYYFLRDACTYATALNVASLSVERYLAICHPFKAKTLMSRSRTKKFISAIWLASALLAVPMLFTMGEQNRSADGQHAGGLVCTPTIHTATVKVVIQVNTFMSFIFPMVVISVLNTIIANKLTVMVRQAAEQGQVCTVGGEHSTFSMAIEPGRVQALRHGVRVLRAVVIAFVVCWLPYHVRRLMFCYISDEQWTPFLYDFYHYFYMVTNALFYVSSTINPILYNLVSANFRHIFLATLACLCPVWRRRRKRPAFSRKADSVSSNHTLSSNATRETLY
# APOBEC3A inh = blocks human APOBEC3A ssDNA deamination; inhibition, % at 20 µM; recombinant A3A, FAM/TAMRA ssDNA deamination fluorescence; AID 493011; actives 0.41% (n = 330,000);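 active = at least 40% inhibition at 20 µM here, with at most 30% in a related deaminase screen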;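 note: plate controls were A3A with DMSO for no effect and wells lacking A3A enzyme for full effect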
# APOBEC3G inh = APOBEC3G (human) deaminase inhibition; recombinant A3G, ssDNA deamination FAM/TAMRA fluorescence; inhibition, % at 20 µM; actives 0.28% (n = 330,000); AID 493012;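 active = inhibition of at least 40% at 20 µM, with no more than 30% in the related APOBEC3A deaminase screen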;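 note: plate controls were DMSO wells with A3G for no effect and wells lacking A3G enzyme for full effect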
# AHR activator = human AHR activation; P35869; AHR-responsive luciferase reporter cells, luminescence; activation, % at 5 µM; actives 2.5% (n = 320,000); AID 2796; in the data active = activation above about 47%;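 note: 0% = vehicle wells and 100% = reference agonist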
# An asterisk follows results filed as active; / = no result given.
SMILES,NTR1 agonist,APOBEC3A inh,APOBEC3G inh,AHR activator
CC1CCc2c(sc(NC(=O)COC(=O)c3ccccc3NCc3ccco3)c2C#N)C1 (stereo not drawn),8,2,-7,1
O=C(N/N=C/c1cc2c(cc1[N+](=O)[O-])OCO2)c1cccnc1,-1,5,-1,51*
Cc1ccc(CNC(=O)C2c3ccccc3C(=O)N3CCc4ccccc4C23)o1 (stereo not drawn),1,-1,-3,115*
COc1cccc(C2c3c(oc4ccccc4c3=O)C(=O)N2Cc2ccco2)c1 (stereo not drawn),2,-3,-3,82*
COc1cc(/C=C(\C#N)C(=O)NCc2ccccc2)ccc1OCc1ccc(C(=O)O)cc1,3,-2,0,0
COc1ccccc1CCCNC(=O)C1CCC(=O)N(Cc2ccccc2F)C1 (stereo not drawn),0,-3,-5,19
CCn1c(O)c(/C=C2\C=Nc3ccccc32)sc1=O,-1,0,-2,76*
COc1ccc(CN2CCN(S(=O)(=O)c3ccccc3)CC2)c(OC)c1,2,-6,-7,52*
CCC(=O)N(Cc1ccco1)c1nc(C(=O)Nc2ccc(Cl)cc2)c(C)s1,2,-2,0,74*
C=CCn1c(O)c(N=NC(=O)CNC(=O)c2cccs2)c2ccccc21,6,2,-2,61*
O=C(Nc1ccc(Cl)cc1C(=O)Nc1ccccn1)c1ccco1,0,-4,-4,64*
c1ccc(-c2nnc(OCc3cccnc3)c3ccccc23)cc1,2,-4,-5,17
NC(=O)N/N=C/c1ccc(-c2cccc(C(F)(F)F)c2)o1,1,2,-2,78*
COc1ccc(-c2ccc(/C=C(\NC(=O)c3ccccc3)C(=O)N3CCOCC3)o2)cc1,0,5,-2,77*
Cc1cc(C(F)(F)F)c(C#N)c(SCC(=O)Nc2nc3ccccc3s2)n1,7,-3,-7,57*
CCOC(=O)c1c(C)n(C)c2ccc(OC(C)=O)cc12,-1,-1,-8,25
Cc1cc(NC(=O)c2c(Cl)c(C)nn2C)no1,12,0,-1,12
CCC(=O)N1CCN(c2ccc(NC(=O)COc3ccccc3Cl)cc2)CC1,0,1,-3,-8
CCOC(=O)c1ccccc1NC(=O)CN1C(=O)NC(C)(CCc2ccccc2)C1=O (stereo not drawn),2,3,-12,13
COCCCNc1nc2c(-c3cccc(C)c3)nnn2c2ccccc12,6,-2,0,49*
COc1ccc(OC)c(Nc2nc(NCc3ccco3)nc(N)c2[N+](=O)[O-])c1,6,0,5,62*
COc1ccc(NC(=O)CC2C(=O)Nc3ccccc3N2CC(=O)N2CCCC2)cc1 (stereo not drawn),0,2,-4,74*
CC(C)c1ccc(C2NC(=S)NC3=C2C(=O)CC(C)(C)C3)cc1 (stereo not drawn),2,-2,-6,8
COC(=O)Cn1cnc2c(Cl)nc(F)nc21,3,5,4,/
O=S(=O)(Nc1ccc(-c2nc3cccnc3s2)cc1)c1ccc(Cl)s1,4,-5,-4,69*
SMILES,NTR1 agonist,APOBEC3A inh,APOBEC3G inh,AHR activator
O=C1NC2(Nc3ccccc31)C(=O)Nc1ccc(Br)cc12 (stereo not drawn),3,-1,-3,33
Cc1cnc(NC(=O)c2cc3c(C)nn(-c4ccccc4)c3s2)s1,7,-6,-9,61*
Cn1c(CNc2nc3ccccc3n2C)nc2ccccc21,-2,2,2,49*
COc1cccc2sc(Nc3nc(-c4cc5ccccc5oc4=O)cs3)nc12,/,/,/,5
Cc1ccc2nc(SCC(=O)Nc3ccc(C)c([N+](=O)[O-])c3)[nH]c2c1,6,-2,-14,86*
Cc1ccc(C)c(OCC(O)CN2CCCCC2C)c1 (stereo not drawn),0,-4,-5,48*
CC(C)(CO)NC(=O)c1ccc2c(c1)C(=O)c1ccccc1-2,5,-1,4,6
N#CC(C(=O)Nc1ccccc1)=C1Nc2ccccc2N1,3,-2,1,78*
O=C(N/N=C/c1cccc2ccccc12)c1cc2ccccc2o1,5,-2,-8,/
O=[N+]([O-])c1cc(Cl)ccc1N1CCCC1,0,2,-1,12
O=C(CSc1nc2ccccc2[nH]1)NCc1ccc2c(c1)OCO2,0,2,-6,55*
FC(F)Oc1ccc(NC(=S)N2CCc3ccccc32)cc1,2,-1,-8,51*
CCCNC(=O)N1CCN(Cc2ccco2)CC1,1,-1,1,-1
COC(C(=O)Nc1ccc(NC(=O)C(OC)c2ccccc2)cc1)c1ccccc1 (stereo not drawn),-1,2,2,0
Cc1cccc(-c2nc3ccccc3c(=O)n2NC(=O)c2cccs2)c1,2,2,1,9
O=C(NCCN1CCOCC1)c1ccc(NS(=O)(=O)c2cccc([N+](=O)[O-])c2)cc1,-1,-1,2,1
Cc1c(C(=O)Nc2nc(-c3ccccn3)cs2)oc2ccccc12,0,4,25,64*
O=C(N/N=C\c1ccc(F)cc1)c1csnn1,0,-4,-3,21
O=c1[nH]c(/C=C/c2ccc(OC(F)F)cc2)nc2c1cnn2-c1ccccc1,4,-4,-7,75*
O=C(Nc1ccccc1F)C1CCCC1,-1,-3,-7,-3
COc1cc(NC(=S)Nc2ccccn2)cc(OC)c1OC,0,0,-6,77*
CSc1cccc(NC(=O)C2(S(=O)(=O)c3ccc(C)cc3)CC2)c1,0,1,-3,6
CCOc1ccccc1NC(=O)CSc1nnc2ccc(-c3cccnc3)nn12,1,-4,-3,49*
Cc1ccc(-n2nnnc2CNC(=O)C2CC(=O)N(c3ccccc3)C2)cc1C (stereo not drawn),1,-2,-6,2
COc1ccc(OC)c(C(=O)CSc2nnc(-c3cccs3)n2C)c1,1,-2,-3,-1
SMILES,NTR1 agonist,APOBEC3A inh,APOBEC3G inh,AHR activator
COc1ccc(OC)c(NC(=O)CCCc2ccccc2)c1,0,-1,-7,2
C=CCN(Cc1ccc(OC)c(OC)c1)C(=O)c1cc2cc(F)ccc2[nH]1,2,-3,3,47*
O=C(CN1CCN(S(=O)(=O)c2ccccc2)CC1)NC(=O)NCc1ccco1,2,2,-5,3
COc1ccc(-c2nnn(Cc3ccccc3)n2)cc1OC,0,-3,-4,3
CC(c1ccncn1)N(C)C(=O)c1ccc2oc(Cc3ccccc3)nc2c1 (stereo not drawn),0,-2,-6,-5
CC(=O)Nc1ccc(N=C(C2=C(O)c3ccccc3C2=O)c2ccccc2)cc1,8,-2,-8,64*
N/C(=N\OC(=O)c1ccccc1Cl)c1ccccc1,3,3,1,54*
CCn1ccc(C(=O)Nc2ccccc2SC)n1,0,-5,-5,2
CC(=O)C1=C(O)C(=O)N(CCc2ccccc2)C1c1ccccc1[N+](=O)[O-] (stereo not drawn),-1,1,3,49*
COc1cc(O)sc1C=Nc1ccc(Cl)cc1,0,0,-2,48*
COc1ccc(NC(=O)C2=CCN(S(=O)(=O)c3ccccc3)CC2)cc1OC,1,-3,-6,5
Cc1cc(C(=O)N2CCc3ccccc3C2)n[nH]1,1,0,2,1
